Test systems include SK-MEL-2 melanoma; EKVX NSCLC; SN12C renal; UO-31 renal; TK-10 renal; ACHN renal; CAKI-1 renal; A498 renal; CCRF-CEM leukemia; MOLT-4 leukemia; SR leukemia; OVCAR-8 ovarian; OVCAR-5 ovarian; OVCAR-4 ovarian; SK-OV-3 ovarian; IGROV1 ovarian; OVCAR-3 ovarian; HS 578T breast; NCI/ADR-RES ovarian.
Common to all, as to assay: NCI-60 one-dose screen, 48 h (100 = growth as untreated, 0 = no growth, -100 = all killed)
What all share (details): 10 µM unless noted

In PubChem BioAssay (NCI) one finds growth data, which are given here for eight molecules.

SMILES strings stand for the structures. Compounds without any hit were thinned out: in the full panel of roughly 83,000, 20% have a hit.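 Single-dose data. Exposure time 48 hours. Values below 10 considered active.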 Values without a mark were called inactive. Activity calls are given as the source filed them.

Consider `COc1ccc2sc3c(NCCO)nc4ccccc4c3c(=O)c2c1`, for which the growth was 107% in the experiment on SK-MEL-2 melanoma; 70.3% in the experiment with EKVX NSCLC; 96.6% in the experiment with SN12C renal; 79.4% in the experiment on UO-31 renal; 103% with TK-10 renal; 98.1% in the experiment with ACHN renal. The growth is 90.5% with CAKI-1 renal; 48.7% with A498 renal; 75.3% in the experiment with CCRF-CEM leukemia; 89.3% with MOLT-4 leukemia; 83.9% in the experiment on SR leukemia; 92.1% in the experiment on OVCAR-8 ovarian. In addition, the growth with OVCAR-5 ovarian is 102%; in the experiment with OVCAR-4 ovarian, 114%; in the experiment on SK-OV-3 ovarian, 110%; in the experiment on IGROV1 ovarian, 113%; in the experiment with OVCAR-3 ovarian, 122%; with HS 578T breast it was 95.4%. Further, the growth in the experiment on NCI/ADR-RES ovarian was 99.6%.

Take `Cc1ccc(NC2=C(Cl)C(=O)c3nc(C)ccc3C2=O)cc1`: the growth in the experiment on SK-MEL-2 melanoma is -23.8% (active); in the experiment with EKVX NSCLC, 58.6%; with SN12C renal it was -70.4% (active); with UO-31 renal it was -80.6% (active); in the experiment on TK-10 renal it was 130%; with ACHN renal, -98.1% (active). In addition, the growth in the experiment with CAKI-1 renal is -72% (active); in the experiment with A498 renal, 91%; with CCRF-CEM leukemia, 0.58% (active); with MOLT-4 leukemia, -13.5% (active); in the experiment on SR leukemia, 21.8%; in the experiment on OVCAR-8 ovarian, -49.4% (active). The growth in the experiment on OVCAR-5 ovarian is -11.6% (active); in the experiment on OVCAR-4 ovarian, -97.9% (active); in the experiment with SK-OV-3 ovarian, 88.7%; in the experiment with IGROV1 ovarian, -75.5% (active); in the experiment with OVCAR-3 ovarian, -76.7% (active); in the experiment on HS 578T breast, 27.9%. Further, in the experiment on NCI/ADR-RES ovarian, the growth was 30.6%.

With `NCCCNc1nc2ccccc2c2c(=O)c3cc(F)cc(Cl)c3sc12`, the growth was 105% in the experiment with SK-MEL-2 melanoma; 91.9% with EKVX NSCLC; 82.7% in the experiment on SN12C renal; 58.4% in the experiment on UO-31 renal; 106% with TK-10 renal; 61.9% in the experiment with ACHN renal. The growth is 63.1% with CAKI-1 renal; 66.3% with A498 renal; 6.83% (active) in the experiment with CCRF-CEM leukemia; 77.7% in the experiment on MOLT-4 leukemia; -17.3% (active) in the experiment with SR leukemia; 5.77% (active) with OVCAR-8 ovarian. Further, the growth was 96.6% with OVCAR-5 ovarian; -65.3% (active) in the experiment with OVCAR-4 ovarian; 102% in the experiment with SK-OV-3 ovarian; 80% with IGROV1 ovarian; 102% with OVCAR-3 ovarian; 88.3% in the experiment with HS 578T breast. In addition, the growth in the experiment on NCI/ADR-RES ovarian is 85.5%.

With `Cc1c(C(=O)NCCN2CCOCC2)cn2ncnc(Oc3ccc(NC(=O)Nc4ccc(Cl)c(C(F)(F)F)c4)cc3)c12`, the growth with SK-MEL-2 melanoma is -20.8% (active); with EKVX NSCLC, 25.2%; in the experiment on SN12C renal, 21.2%; with UO-31 renal it was 52.7%; with TK-10 renal, 32.2%; in the experiment with ACHN renal it was 13.6%. For the same molecule, the growth in the experiment on CAKI-1 renal was 30.3%; in the experiment on A498 renal, -5.16% (active); with CCRF-CEM leukemia, 9.09% (active); with MOLT-4 leukemia, -3.35% (active); in the experiment with SR leukemia, 1.03% (active); with OVCAR-8 ovarian, 33%. The growth in the experiment with OVCAR-5 ovarian was 53.3%; with OVCAR-4 ovarian, 31.7%; with SK-OV-3 ovarian, 30.6%; in the experiment on IGROV1 ovarian, 39.3%; in the experiment with OVCAR-3 ovarian it was 16%; in the experiment on HS 578T breast, -23.8% (active). Also, the growth with NCI/ADR-RES ovarian is 82.1%.

On to `CS(=O)(=O)Nc1cc(-c2ccc3ncnc(Nc4cccc(Cl)c4F)c3c2)cnc1Cl`, for which the growth was 28.4% in the experiment with SK-MEL-2 melanoma; 44.7% in the experiment with EKVX NSCLC; 37.4% in the experiment with SN12C renal; 28.8% in the experiment with UO-31 renal; 34.8% in the experiment with TK-10 renal; 66.5% in the experiment with ACHN renal. The growth was 19.8% in the experiment on CAKI-1 renal; -32.5% (active) in the experiment on A498 renal; 30.4% in the experiment on CCRF-CEM leukemia; 27.3% with MOLT-4 leukemia; 43.5% with SR leukemia; 60.8% in the experiment with OVCAR-8 ovarian. The growth is 38.3% in the experiment on OVCAR-5 ovarian; 77.2% with OVCAR-4 ovarian; 30.5% with SK-OV-3 ovarian; -8.72% (active) in the experiment on IGROV1 ovarian; 25% in the experiment with OVCAR-3 ovarian; -3.32% (active) in the experiment on HS 578T breast. Besides, the growth in the experiment on NCI/ADR-RES ovarian was 86.9%.

As to `CCC(C)(c1cc(C(C)(C)C)c(O)c(C(C)(C)C)c1)c1cc(C(C)(C)C)c(O)c(C(C)(C)C)c1`, the growth is 96.2% in the experiment on SK-MEL-2 melanoma; 107% in the experiment on EKVX NSCLC; 101% in the experiment on SN12C renal; 92.2% with UO-31 renal; 97.3% with TK-10 renal; 101% in the experiment on ACHN renal. In addition, the growth is 94.2% with CAKI-1 renal; 101% in the experiment with A498 renal; 98.9% with CCRF-CEM leukemia; 100% in the experiment with MOLT-4 leukemia; 90.4% in the experiment on SR leukemia; 102% in the experiment with OVCAR-8 ovarian. For the same molecule, the growth in the experiment with OVCAR-5 ovarian is 94.5%; with OVCAR-4 ovarian, 103%; with SK-OV-3 ovarian it was 100%; in the experiment with OVCAR-3 ovarian it was 109%; in the experiment on HS 578T breast it was 97%; in the experiment on NCI/ADR-RES ovarian it was 102%.

`NCCCNc1nc2ccccc2c2c(=O)c3cc(F)cc(F)c3sc12`: the growth was 111% in the experiment on SK-MEL-2 melanoma; 96.8% with EKVX NSCLC; 80.8% in the experiment with SN12C renal; -95% (active) in the experiment on UO-31 renal; 87.1% in the experiment with TK-10 renal; -60.3% (active) in the experiment with ACHN renal. Besides, the growth with CAKI-1 renal was 61.1%; in the experiment with A498 renal it was 43.5%; in the experiment with CCRF-CEM leukemia, -6.51% (active); with MOLT-4 leukemia, 60.7%; with SR leukemia, -35.8% (active); in the experiment with OVCAR-8 ovarian, 69.7%. For the same molecule, the growth is 50.9% in the experiment on OVCAR-5 ovarian; -62.3% (active) in the experiment with OVCAR-4 ovarian; 83.6% in the experiment on SK-OV-3 ovarian; 77.9% in the experiment on IGROV1 ovarian; 89.7% in the experiment with OVCAR-3 ovarian; 76.8% in the experiment with HS 578T breast. Besides, the growth with NCI/ADR-RES ovarian was 84%.

For `CN1C(=O)CNC(=O)[C@H](NC(=O)c2nc3ccccc3cc2O)CSSC[C@H]1C(=O)NCCc1nc2ccccc2cc1O`, the growth in the experiment with SK-MEL-2 melanoma is -17.1% (active); with EKVX NSCLC, 73.9%; in the experiment with SN12C renal, 69.2%; with UO-31 renal, 56.5%; in the experiment on TK-10 renal, 67.9%; in the experiment with ACHN renal, 78.6%. In addition, the growth with CAKI-1 renal was 105%; in the experiment on A498 renal, 131%; in the experiment on CCRF-CEM leukemia, 23.5%; in the experiment with MOLT-4 leukemia, 0.111% (active); in the experiment with SR leukemia, -41.8% (active); in the experiment with OVCAR-8 ovarian it was 92.2%. Besides, the growth is 129% in the experiment with OVCAR-5 ovarian; 90.7% in the experiment with OVCAR-4 ovarian; 117% in the experiment on SK-OV-3 ovarian; 19.5% with OVCAR-3 ovarian; 92.3% with HS 578T breast; 105% in the experiment on NCI/ADR-RES ovarian.
